Results: PubChem BioAssay AID1508600 (Functional Genomics Laboratory (NCATS/FGL), 2020)
Hit rate of the full screen: of about 53,000 sequences, about 3,700 (7%) were called active. This is one part of a sample in which actives are shown more often than they occur.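 Rule for the calls: active = gene knockdowns whose robust z-score for IL-1 alpha signal is at least 2 or at most -2, so actives lie on both sides; inactive = the rest.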

Experiment: Components of the Cytosolic LPS Sensing Pathway: Gene Identification via Genome-wide siRNA Screen;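 note: robust z of the log signal after scaling to non-targeting control siRNA wells of the plate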
Conditions: RAW264.7 macrophages, IL-1a HTRF, actives lie on both sides, screened at 100 nM (by protocol), cells primed 5 h with Pam3CSK4 first
How it was run: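 RAW264.7; siRNA 100 nM final, RNAiMAX, 48h 37 degrees C; Pam3CSK4 5 h; LipidA + TransIT-TKO 24 h; IL-1a HTRF; CellTiter-Glo viability; robust z vs negative-control median.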

Sequence | z-score
CCUCAUUGUUUUAUACCCUTT against Olfr1140 | 0.309 (inactive)
GGAGGAACCUCAGAAACAGTT against Knstrn | -2.19 (active)
GGCAGCGAAAGUUUUCAAGTT against Pcdhga12 | 0.721 (inactive)
GGUACUGAUUACUCUGUAUTT against Mrps17 | -0.388 (inactive)
CCCUGUAAAGAUCGAGAAGTT against Zfp296 | 0.241 (inactive)
UGUGGUCUUAGAAUCUAGCTT against Tdpoz3 | 4.49 (active)
GCAGGUUGAACGACAGCGUTT against Dph5 | -0.349 (inactive)
GGCUUUACUUCUUGCUGUGTT against Olfr1412 | -0.918 (inactive)
CCUCUCAGAUGGUAUAUAATT against Olfr520 | -2.14 (active)
CCUCUUAUCUCGAACAUUATT against Dsn1 | 0.95 (inactive)
GGCACUCAGCAAGAUUGUATT against Nr2c2ap | -0.28 (inactive)
GGUAUAUUGCCAUAUGUAATT against Olfr731 | -0.174 (inactive)
GCUAGAUUUCUACUGUGUCTT against Mindy1 | 0.527 (inactive)
GGAACACUUUAAGACCAAATT against Fmnl1 | 0.482 (inactive)
CCUCAACUGGUUCCCUAACTT against Spatc1 | -1.73 (inactive)
GGCAGUAGCCUUGUCUGUCTT against Prrx2 | -1.42 (inactive)
GCCAAGUCUGCUUCACGAGTT against Nyap1 | 1.82 (inactive)
GGAAACCUGAUGAUCUUUUTT against Olfr421-ps1 | -1.27 (inactive)
GGCUCAAAGACUGAAUCCCTT against Recql4 | 0.309 (inactive)
CCUCCUGUACGAACACGCATT against Sars2 | -0.118 (inactive)
GGGUGAGCAGUACAUUCAATT against Plekhg6 | 2.73 (active)
GGCCUUGUAUCUCUUUACATT against Hdgf | 0.425 (inactive)

Sequence | z-score
CGCAUAGAGCCUGUCCUCATT against Spink1 | -1.57 (inactive)
GGCAAAUCAAGCAGAAAAUTT against Ncor1 | 0.739 (inactive)
GCAUAGGAGAGACCAACAUTT against Zcchc10 | -2.42 (active)
GCAACGUGGUCUAUGAAUUTT against Disp2 | -0.694 (inactive)
GGCAGUGGGAUUACAAUGATT against Med12 | 2.02 (active)
CGUAGAGAUCAGUUCAAUGTT against Clock | -1.36 (inactive)
GCUACGUGUACCUGGAGUGTT against Cpeb1 | -0.502 (inactive)
GGUUCUGGAUUUCUGUUUUTT against Phf24 | -1.38 (inactive)
CCAAGACUCUUUAUUCAACTT against Rasip1 | 0.774 (inactive)
GGCUCAAAGGAGGGUAGAGTT against Lcn8 | 3.18 (active)
GGAAGAAUGUGAUGACUCATT against Zfp11 | -0.471 (inactive)
GGUAUGGAUGAAGAACUAGTT against Pdhb | 1.62 (inactive)
GCGAGUGCUAACAUGAAAGTT against Sar1a | -0.0783 (inactive)
GGAUGAUGAAUGCAAUUAATT against Eed | -0.882 (inactive)
GACAGGCGGCCUUCCGAGATT against Hyi | -0.479 (inactive)
GGAAUAGGAGCAAGUGUACTT against 9930021J03Rik | 1.03 (inactive)
GCAAUGAGGAGUAUAUGUATT against Rfx5 | 2.89 (active)
CCAAGAUUAACCAUAACACTT against Mrpl50 | 0.017 (inactive)
GCGGUUUGUCUUCAACAAGTT against Il1b | 0.22 (inactive)
GGGAGUUUCAGACCAGUGUTT against Atp5g3 | -0.097 (inactive)
GCAAUGAACUAUGAAGGCATT against Npm1 | -0.32 (inactive)
GGAACAUCCAUGUAUUCAATT against Ube2l3 | 0.76 (inactive)

Sequence | z-score
CCUCGGUCAGAUUCCUGAUTT against Phpt1 | 0.101 (inactive)
GGACUUGACCUCAAGGGAATT against Sox6 | 2.35 (active)
GGAUUUAGGCCUUAUCAUCTT against Atf3 | -2.12 (active)
GGAUUUAGAUCACUUGGAGTT against Tmem68 | -0.811 (inactive)
GCCUGUCUCCUCAAUGCUUTT against Gm9903 | -0.319 (inactive)
CCGGUUGUUUUGAGUGUUGTT against Rad9b | 1.09 (inactive)
GCACUAAAGGGCUUUUCAUTT against Serping1 | 0.912 (inactive)
GAGACAGAUAGGCAGAAAATT against Olfr478 | -1.02 (inactive)
CGUGAAGAUUGACGUGUUUTT against Pcyox1 | 1.06 (inactive)
GCUGGUGAUGACGUGUAUCTT against Slc32a1 | 0.357 (inactive)
GCAUAUACUUGAUUACCGUTT against Olfr830 | -0.391 (inactive)
GGUUCUAUAGGGCUCCGAATT against Tmem179b | 4.23 (active)
GCUCAACAAGGAUACGGUGTT against Tnfrsf11a | 0.704 (inactive)
GCAUCAGGCCCGUUCAGAATT against Ddx4 | 3.23 (active)
GCAUUUAAUGGCAUUACUGTT against Otol1 | 0.596 (inactive)
GCUUGUUCAGGAAAUGAAATT against Tmcc3 | -1.15 (inactive)
GGCCAGUCCAAAGACCAUCTT against Hsd3b7 | 1.95 (inactive)
GGAUCACUCUAAUUCAGAUTT against Fcamr | 1.93 (inactive)
GGAGACACAAAAGAAGAUATT against Sec14l4 | -0.359 (inactive)
CCGAAUUUCUCCUAUUGGGTT against Olfr106-ps | -0.241 (inactive)
GACAGUGAAGGCUUGCCAUTT against 1700019M22Rik | -0.45 (inactive)
GGUGCAAUCGUGUUGAGCUTT against Dap3 | 1.06 (inactive)

Sequence | z-score
CGUGCUCAUUUAGGUUAUATT against Zfp57 | 1.15 (inactive)
GCAAGACUGAAAAUCCUGATT against Timm8a2 | -1.2 (inactive)
GGUUGUAGGAGAGGAAGCCTT against Apobr | -0.572 (inactive)
GGUCUCACAGCAGUACUCATT against Clk4 | -1.46 (inactive)
AUGGAAAAAGUGCACAAUCTT against Olfr1061 | 2.34 (active)
GCUUAAUAAUUUCAUCCAGTT against Brms1l | 2.44 (active)
GGCCUGAAAAGACUGAUAATT against Vmn2r26 | 1.18 (inactive)
GGGUGUGCAUUUGUACUACTT against Smad9 | 1.21 (inactive)
GGCUGCUCGAAUCAGUCAUTT against Slc27a3 | 0.237 (inactive)
CCUGCUCAGGACGACUUUUTT against Defa20 | -1.63 (inactive)
GCUACUAAAUUCUGUUUUGTT against Nol4l | 0.325 (inactive)
GGUUCAGACAAGCAUCUAGTT against Sbp | -1.04 (inactive)
GGUUCCACUCAACUGAAGATT against Actl7b | -0.123 (inactive)
GGCCAGACCUUUGUGAAUGTT against Ctse | -1.96 (inactive)
UCCAGAGGAUCCGCUGUGATT against Krt74 | -0.632 (inactive)
GGUUGUUAGAGAUUUGACCTT against Kctd12 | -0.208 (inactive)
GCAGUGUUGUCAAAACUUGTT against Mtfmt | 1.54 (inactive)
GCCACAAGAUACCAUCAGATT against Bex1 | -1.66 (inactive)
GGCGAUCAGGCAUCAUCCUTT against Aox1 | -0.153 (inactive)
GGACCAGUUAAAGUGGCAGTT against Oas1e | -0.00736 (inactive)
GGAGAUGAAAAAAACGAGCTT against Rxylt1 | -0.222 (inactive)
GCGCGUCAUAAAAAGCAUATT against Lhx6 | 1.17 (inactive)

Sequence | z-score
GGAACAGAAACAAGGUUUUTT against Zfand2a | 0.962 (inactive)
GCUAAGACACGAUAAACUUTT against Yes1 | 1.34 (inactive)
GCCUGUUGCUAUGAAUGGUTT against Zfp597 | -0.353 (inactive)
GGCCUAAGGCUGUGAAUGUTT against D2hgdh | -2.59 (active)
GGAACUGAAAAACUCAACUTT against Evi2a | -3.13 (active)
GGUCAACAUUUGCUGUAAGTT against Inhba | -0.599 (inactive)
GCAAGAUCCAGAACACUCATT against Adora1 | -0.781 (inactive)
GGACCUUUAAAGCUAAGCUTT against Ccn5 | -1.4 (inactive)
CCUUCUUUAUAGGUAUGACTT against Klhl36 | 0.91 (inactive)
GGAAUUCAUCUUACAUUCCTT against Acox3 | 2.42 (active)
GGGAAUUAUGGGCUUACCGTT against 4931414P19Rik | -0.414 (inactive)
CGGUUAAAAGCCCUCAGCATT against Olfr592 | -1.41 (inactive)
CCAAGAUGGGUUCAUCUCUTT against Cabp5 | 2.39 (active)
GGUCCAAUUAACCUAUCUUTT against Ppip5k2 | -2.06 (active)
GCCCGGAGAAUAUUAACUATT against Mllt11 | 2.21 (active)
CCAUUAAUAAAGCGUGGGUTT against Cacybp | 0.562 (inactive)
GGCCUUUGGGAAAACAUGGTT against Zcchc14 | -2.16 (active)
GGAGGGUACUCACAGGAAATT against Olfr411 | -2.05 (active)
GGGUUAAGGUAGUUUCUAATT against 4930579C12Rik | 0.613 (inactive)
GGGCUGGAGUCUGAUACAUTT against Rbm5 | 3.39 (active)
